From PubChem BioAssay AID1508600 (Functional Genomics Laboratory (NCATS/FGL), 2020)
In all, about 53,000 sequences went through this assay and about 3,700 (7%) were called active. This excerpt belongs to a sample that is enriched for actives. Unmarked numbers belong to inactive results.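 The calls were made as follows: active = gene knockdowns whose robust z-score for IL-1 alpha signal is at least 2 or at most -2, so actives lie on both sides; inactive = the rest.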

Assay: Components of the Cytosolic LPS Sensing Pathway: Gene Identification via Genome-wide siRNA Screen;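 also: robust z of the log signal after scaling to non-targeting control siRNA wells of the plate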
Conditions: RAW264.7 macrophages, IL-1a HTRF, actives lie on both sides, screened at 100 nM (by protocol), cells primed 5 h with Pam3CSK4 first
Outline: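 Three distinct siRNAs per gene were tested singly at 100 nM in RAW264.7 macrophages. Following Pam3CSK4 priming and 24 hour LipidA transfection, IL-1a secretion was read by HTRF.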
Work on GCUACGAGCAGUUUUUAUUTT against Ptgs1 yielded a z-score of 0.885.
GCCAUUCUAGAACCUGUAGTT against Zwint gave a z-score of -1.65.
With GGCAAAUUAGCUAGUAUCATT against Rai2 the z-score was -2.2 (active).
Sequence GGGAACUUUCCUCAAGUCUTT against Phactr3 has a z-score of 0.107.
For GCUGCUAUCCAGAAGGUAUTT against Egr2, the z-score was -2.04 (active).
With GGGCUAUGUUGUCUCAAAATT against Gsdma2 the z-score was 0.861.
For GGUGUUCCUAUAAAAGUAUTT against Tfb2m, the z-score was 0.597.
GGCACAUGGAAUCUUUGAGTT against Edc3 gave a z-score of -1.65.
With GCACGUUCAGUGCACACCUTT against Nubp1 the z-score was 2.59 (active).
For GGAUCUAUGGGUAUCCUGCTT against Adam1a, the z-score was -1.8.
With GGAUUUUCCAGGCAUGAGGTT against Ehd3 the z-score was -2.24 (active).
In the case of GGAUUUCAACAGACAGGUGTT against Paip2b, the z-score is reported as 0.877.
In the case of GGCUAAAGAGUCCUCGGUGTT against Serpina5, the z-score is reported as 0.594.
GGUGAUUUGCUCAAUCCAATT against Phox2a gave a z-score of 0.611.
With GUACCAGAAGUGAGUUCAGTT against Leap2 the z-score was -2.97 (active).
For GGAACUGGAAGAGAAUGAGTT against Sdc4, the z-score was 0.862.
GCCAUCGCUAACUUACGGATT against Gdpd5 showed a z-score of -1.81.
GGGAAGGCACACCAUAGAATT against Zfp369 showed a z-score of 1.11.
With CCGAAAUAAGGCUAGCUCATT against Rfx6 the z-score was -0.282.
Work on CGGUCUAAAUUUCCGGUCATT against Elane yielded a z-score of -0.205.
In the case of GCAUUCCAACGGAUUUAAUTT against Dag1, the z-score is reported as 2.21 (active).
With GGAGAAGCGGCAAAUGGAATT against Fam32a the z-score was 0.429.
Work on GGUGGACAUGUGGAAUGAUTT against Ubxn11 yielded a z-score of 0.463.
With GGAGGAAAUAUGUUAACUATT against Atp6ap2 the z-score was 1.22.
GCCUUCUGAUAACCUACUATT against Mefv showed a z-score of -1.87.
In the case of GCUCCUUUGGUUCAACAUCTT against Olfr635, the z-score is reported as -1.78.
Work on CCUGGCUGUAAUCACCAUCTT against Olfr1160 yielded a z-score of 0.953.
GGAAGAAUCGCUGCUACCGTT against Mrpl20 gave a z-score of 1.06.
With GCACAACAUACCCUGUGGUTT against Syn1 the z-score was -2.72 (active).
Work on GGGAUGUAUUUCAACAACUTT against Wwox yielded a z-score of 0.0276.
For GCCAAAUUAAGUAUCUUGATT against Lamp2, the z-score was 0.371.
Sequence GGAGAAGGAUAGAGAUGGUTT against Phf5a has a z-score of -1.84.
For GCCUGUUCGGGAAUCUUACTT against Olfr297, the z-score was 2.42 (active).
Work on GGCACAUGAUCCUUAAUUUTT against Pfkfb3 yielded a z-score of 0.0397.
Sequence CGACCUGCUCUCAUAGCUUTT against Sycn has a z-score of -0.702.
Work on CGGUAUGUUAUUUUGGUUGTT against Fam216a yielded a z-score of -0.236.
CCUUAAAACAGAUCCACUUTT against Nell2 showed a z-score of 0.473.
With GGCUGUUCGGGUGACUAUUTT against Il17re the z-score was -2.83 (active).
In the case of GCCGUUUAUUCAUUGCACUTT against Cdc123, the z-score is reported as 1.21.
For GGCAUGUUCCUCAUAUGCCTT against Lrit1, the z-score was -2.01 (active).
With GGUCUGGAGACAAUCAUCATT against Rnf222 the z-score was -2.47 (active).
With GGUGGACCUGCACUUUACCTT against Fam135b the z-score was 0.67.
Sequence CCUGUACUGAACUACUUGATT against Kctd5 has a z-score of 0.0535.
GGACAAGCUAAGCAUUGAGTT against Atp6ap1 gave a z-score of -1.45.
With CCUGCUCAACGGAGACCAUTT against Hmx3 the z-score was 3.47 (active).
CCCUGCUGUCGUUUUGACUTT against Senp3 showed a z-score of -0.122.
CGAUGUAAGGAAAGAAAGGTT against Cd14 gave a z-score of -1.47.
In the case of GCUGAGUGAAUCCACGUACTT against Mzb1, the z-score is reported as -2.65 (active).
In the case of CCUAGUUGAAAAUUGGGAATT against Fuca2, the z-score is reported as 0.354.
GGUUUGUAGAGGCAUCAAGTT against Snph showed a z-score of -0.13.
In the case of CCAUUGAAAUUUCCAUCUGTT against Baalc, the z-score is reported as 0.115.
Work on GGAGUAGGAACAAAAAUUGTT against Polb yielded a z-score of -0.153.
GCAGUAUGAGGUAAAUUAUTT against Amer3 showed a z-score of 1.05.
CCCUAAGGAGUUUUGCGUUTT against Ikzf4 showed a z-score of 1.58.
In the case of GCAUCCUGAUCACUUAACATT against Cep170, the z-score is reported as -0.732.
GGAAGUCAUUUUUUCCAAGTT against Msantd4 showed a z-score of 1.12.
For GCAACUAUCCACUCUCUGCTT against Emg1, the z-score was 0.977.
Sequence GGUGAUAUAGCUAUUUUCUTT against Fbxw11 has a z-score of 0.711.
In the case of GGCAUUCGAAGGGACAGAUTT against Arg2, the z-score is reported as -2.06 (active).
In the case of CCUAAGUACUGUAAGAAUATT against Mycn, the z-score is reported as 0.506.
For GGAAGCUGUCCAAAAUGAGTT against Hnf4a, the z-score was 2.55 (active).
In the case of GGCAGUAACUUAAAACAGATT against Mecp2, the z-score is reported as -0.139.
Work on GCGAUAUGCAGAGAAGCGGTT against Prpf8 yielded a z-score of -1.63.
GCCACUGUUUGAUCUGAAATT against Fhod1 showed a z-score of 0.943.
Sequence GCGAUGAUGUGCUUAUGUCTT against Zfp341 has a z-score of 0.735.
For GGAAAACAAACCACAGCCATT against Tpbpa, the z-score was -2.66 (active).
For CGAGAAAAUGGAUUCUACCTT against Atp10d, the z-score was 0.314.
Work on GGAGCUUAGCCUCUGUAUGTT against Gatd3a yielded a z-score of -0.86.
In the case of GGGUCAAUCAUGAAUGUUUTT against Pak4, the z-score is reported as -1.02.
GGCUGUUAGAGGAAGAGAUTT against Ube3b gave a z-score of 1.64.
In the case of GCACCUUUGAGUGCAACAUTT against Rnf185, the z-score is reported as -2.37 (active).
Sequence GGCUCAACCAAGAAAGGCUTT against 4930591A17Rik has a z-score of -1.28.
Work on GGCCGAAAGAUAAAAACAGTT against Rad51d yielded a z-score of 0.173.
GGUGCUAUUUACCAAACUCTT against Btg2 gave a z-score of 1.82.
With CCCAAAUACCUACCAUCUCTT against Slc4a9 the z-score was -0.44.
For GGACCACCUAAGUUUAAGCTT against Pde6g, the z-score was -0.557.
For CUCCUCAGUCAACAAGAACTT against Hoxc11, the z-score was 0.176.
In the case of GGAAGGCCCUAGAAAGGACTT against Gm5094, the z-score is reported as 0.209.
Work on GGCAGCAGAGAACAAGAAATT against Serbp1 yielded a z-score of -1.43.
GGAUGUUAAAGCCAUAUACTT against Msh6 gave a z-score of -0.788.
Sequence GGUAGAGGAUCUCUCUAAATT against Fbxo44 has a z-score of -0.444.
GGCCAAGAAACAUGCCCUATT against Pbx2 showed a z-score of 0.168.
For CCUCAUUGGUUUGACCCAGTT against Hsd17b6, the z-score was 0.172.
With GCCAGUGAGUUUAUCAGCCTT against B4galnt3 the z-score was 0.706.
Work on GGAAGACAGGCAUAAAAAATT against Slc41a2 yielded a z-score of -1.38.
Work on GUUAUCAGGAAGGAAAGCCTT against Sdhaf4 yielded a z-score of 0.248.
Work on GGAGAACAAAGUAUUGGUGTT against Cacna1f yielded a z-score of 0.388.
Work on GCCCAGAAUGCUCACUAAATT against Sln yielded a z-score of 0.491.
Sequence GGAAUUUGUCAGGUUCCAATT against Grik4 has a z-score of 0.859.
With CCUCACUGUGGUAACAUUATT against Olfr452 the z-score was 1.84.
For CCCAUUACGCAAAUUGUUCTT against Rin3, the z-score was -2.31 (active).
With GGCCUACAGCUGGAAAGAATT against Chrm1 the z-score was 0.418.
Work on GGCUAUGCAGAUGGUACCUTT against Vil1 yielded a z-score of 0.871.
GGAUACCAUCCUAGGCCUGTT against Ephx3 showed a z-score of -0.603.
Work on GCCUGUUAUAUGUGGCCUUTT against Olfr1352 yielded a z-score of 0.673.
With GGAUGUUCCAUUUCUAAGCTT against Zfp30 the z-score was -3.76 (active).
Sequence GCUCAUGGACCAACCUAUGTT against Olfr1180 has a z-score of 0.501.
For GUACGAAGACUUCUCUAGUTT against Ankrd33b, the z-score was 0.101.
In the case of GGAGGAGUUUGACUUCGACTT against Alox12, the z-score is reported as -0.109.
GGUCAAGAUCCGAAGCUACTT against Cntn2 gave a z-score of -0.749.
Work on GCAAUAGUGAGCACGCCAGTT against Col18a1 yielded a z-score of 0.307.
GCUUAGUCGGGAGAACUUUTT against Skp2 showed a z-score of 0.81.
GGAAACACUUGAACAAAGATT against Tph2 showed a z-score of 0.518.
With CCAUGGAAUUCAAUUCCUUTT against Vmn2r66 the z-score was 0.0798.
For GGCUUUCUUCAACCUGAGUTT against Duoxa1, the z-score was -2.43 (active).
With CCGCGCCGUUGAUUCAUUUTT against Spata17 the z-score was 1.08.
With GGACAAAGUCACAGAGUCCTT against Slc26a5 the z-score was -2.08 (active).
In the case of GCAUACAACUGUUCAUAGATT against Nsrp1, the z-score is reported as -0.476.
